MEKK3 PB1 HTS – MEKK3-MEK5 PB1 interaction, increase or decrease; Q99759; bead-based flow cytometry, Alexa488-MEK5 binding to MEKK3; actives lie on both sides; 0 = blocked by unlabeled MEK5, 100 = vehicle; binding response (% of control), % at 10 µM; 290,000 compounds, 1.4% hits;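 active = binding response more than 3 SD above or below the average of its plate-row segment, actives on both sides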;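 also: Alexa488 bead fluorescence after subtracting the streptavidin-only scavenger bead signal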
MEKK2wt PB1 HTS – raises or lowers MEK5 binding to wildtype human MEKK2 PB1 domain; Q9Y2U5; bead flow cytometry, Alexa488-MEK5 binding to MEKK2 WT; actives lie on both sides; binding response (% of control), % at 10 µM; 290,000 compounds, 1.1% hits; in the data active = binding response below about 67% or above about 130%
MEKK2mut PB1 HTS – signal of MEK5 binding to mutant human MEKK2 PB1 domain. bead flow cytometry, Alexa488-MEK5 binding to MEKK2 mutant. percent response, % at 10 µM. 290,000 compounds, 0.35% hits. AID 1530; in the data active = percent response above about 24%, passing the limit was not always enough
UBC13 inh – inhibitors of human UBC13 polyubiquitin chain formation | inhibition, % at 20 µM | TR-FRET | 330,000 compounds, 0.47% hits | P61088; in the data active = inhibition above about 45%, passing the limit was not always enough
Target sequence (P61088 whole entry, looked up): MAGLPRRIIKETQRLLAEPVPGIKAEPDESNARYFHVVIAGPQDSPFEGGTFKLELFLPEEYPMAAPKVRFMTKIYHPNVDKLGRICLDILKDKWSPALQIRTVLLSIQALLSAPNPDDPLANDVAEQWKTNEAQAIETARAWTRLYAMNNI
MEKK2wt confirm – raises or lowers MEK5 binding to wildtype human MEKK2, retest. 5,900 compounds, 2.4% hits. binding response (% of control), % at 10 µM. shares compounds with MEKK3 PB1 HTS. bead flow cytometry, Alexa488-MEK5 binding to MEKK2 WT; actives lie on both sides. AID 1892; in the data active = binding response below about 16% or above about 210%; inactive = in between
MEKK2mut-MEK5 – signal of MEK5 binding to mutant human MEKK2, retest; shares compounds with MEKK3 PB1 HTS; bead flow cytometry, Alexa488-MEK5 binding to MEKK2 mutant; percent response, % at 10 µM; 5,900 compounds, 2% hits; AID 1893; in the data active = percent response mostly above about 71%, no sharp cut-off; inactive = mostly below about 38%;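 also: higher means compound restores mutant binding toward wildtype level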
MEKK3 confirm – MEKK3-MEK5 PB1 inhibition, single concentration confirmation; shares compounds with MEKK3 PB1 HTS; bead flow cytometry, Alexa488-MEK5 binding to MEKK3; stronger effect = lower value; binding response (% of control), % at 10 µM; 5,900 compounds, 1.8% hits; AID 1894;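 active = binding response below 72% of control, or above a set upper limit, though filed actives all read lower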
Numbers stand for hits; [ ] = remark or other dose. A selection: hits, their analogues and other compounds. The true share with any hit is near 2.3%.

`COCCn1c(SCCOc2ccccc2)nc2ccccc2c1=O` gave MEKK3 PB1 HTS inactive, MEKK2wt PB1 HTS inactive, MEKK2mut PB1 HTS inactive and UBC13 inh inactive.
For O=C1NC2(CCCC2)N=C1c1ccc(F)cc1 the results were MEKK3 PB1 HTS 122, MEKK2wt PB1 HTS inactive, MEKK2mut PB1 HTS inactive, UBC13 inh inactive, MEKK2wt confirm inactive, MEKK2mut-MEK5 inactive and MEKK3 confirm inactive.
O=C(CN1CCN(Cc2ccc(Cl)cc2)CC1)N/N=C/c1ccccc1F was read as MEKK3 PB1 HTS 68[inhibitor], MEKK2wt PB1 HTS 57[inhibitor], MEKK2mut PB1 HTS inactive, UBC13 inh inactive, MEKK2wt confirm inactive, MEKK2mut-MEK5 inactive and MEKK3 confirm inactive.
`COC(=O)CCC(=O)OC1(C)C(=O)C=C2C=C(C3CC3)N(CCc3ccccn3)C=C2C1=O` (centres undefined) gave MEKK3 PB1 HTS inactive, MEKK2wt PB1 HTS inactive, MEKK2mut PB1 HTS inactive and UBC13 inh inactive.
Screening NCCNC(=O)c1c(NC(=O)c2ccccc2)sc2c1CCCC2 returned MEKK3 PB1 HTS inactive, MEKK2wt PB1 HTS 149, MEKK2mut PB1 HTS 30, UBC13 inh inactive, MEKK2wt confirm inactive, MEKK2mut-MEK5 inactive and MEKK3 confirm inactive.
`O=C(c1cc(COc2ccc3c(c2)CCCC3)on1)N1CCCC1` gave MEKK3 PB1 HTS inactive, MEKK2wt PB1 HTS inactive, MEKK2mut PB1 HTS inactive and UBC13 inh inactive.
For CCOC(=O)c1ccc(NS(=O)C23CC4CC(CC(C4)C2)C3)cc1 (centres undefined) the results were MEKK3 PB1 HTS inactive, MEKK2wt PB1 HTS -6.0[inhibitor], MEKK2mut PB1 HTS inactive, UBC13 inh inactive, MEKK2wt confirm inactive, MEKK2mut-MEK5 inactive and MEKK3 confirm inactive.
For Cc1ccc(NC(=O)CN2C(=O)N/C(=C/c3ccc(C)s3)C2=O)cc1 the results were MEKK3 PB1 HTS 129, MEKK2wt PB1 HTS inactive, MEKK2mut PB1 HTS inactive, UBC13 inh inactive, MEKK2wt confirm inactive, MEKK2mut-MEK5 inactive and MEKK3 confirm inactive.
`CCC1(CC)C(=O)C2=C3C1[C@H](C(=O)OC)CC(C(=O)OC)C[C@H]3[C@H]1C(=O)N(c3ccccc3)C(=O)[C@H]1[C@H]2C` (some centres undefined) gave MEKK3 PB1 HTS 57.0[inhibitor], MEKK2wt PB1 HTS inactive, MEKK2mut PB1 HTS inactive, UBC13 inh inactive, MEKK2wt confirm inactive, MEKK2mut-MEK5 inactive and MEKK3 confirm inactive.
Screening COc1ccc2[nH]c(C)c(CCNC(=S)Nc3cccc(C)c3)c2c1 returned MEKK3 PB1 HTS 1.0[inhibitor], MEKK2wt PB1 HTS 1.0[inhibitor], MEKK2mut PB1 HTS inactive, UBC13 inh inactive, MEKK2wt confirm inactive, MEKK2mut-MEK5 inactive and MEKK3 confirm inactive.
`Cc1ccc(-n2cc(CNCCCn3cccn3)c(-c3cccc(C)c3)n2)cc1` gave MEKK3 PB1 HTS inactive, MEKK2wt PB1 HTS 138.0, MEKK2mut PB1 HTS inactive, UBC13 inh inactive, MEKK2wt confirm inactive, MEKK2mut-MEK5 inactive and MEKK3 confirm inactive.
`Cc1ccnc(NC(=O)c2cc(S(=O)(=O)N3CCCCC3)ccc2Cl)c1` gave MEKK3 PB1 HTS 134.0, MEKK2wt PB1 HTS inactive, MEKK2mut PB1 HTS inactive, UBC13 inh inactive, MEKK2wt confirm inactive, MEKK2mut-MEK5 inactive and MEKK3 confirm inactive.
`OC(CN1CCN(c2ccccn2)CC1)Cn1c2ccccc2c2ccccc21` (centres undefined) gave MEKK3 PB1 HTS inactive, MEKK2wt PB1 HTS inactive, MEKK2mut PB1 HTS inactive and UBC13 inh inactive.
For CC(C)(C)C(=O)Cn1nc(Cl)nc1Cl the results were MEKK3 PB1 HTS 132, MEKK2wt PB1 HTS inactive, MEKK2mut PB1 HTS inactive, UBC13 inh inactive, MEKK2wt confirm inactive, MEKK2mut-MEK5 inactive and MEKK3 confirm inactive.
CN(C)CCCN(C(=O)c1sc2ccccc2c1Cl)c1nc2c(F)cccc2s1 was read as MEKK3 PB1 HTS inactive, MEKK2wt PB1 HTS 325, MEKK2mut PB1 HTS 139, UBC13 inh inactive, MEKK2wt confirm inactive, MEKK2mut-MEK5 inactive and MEKK3 confirm inactive.
For CC(=O)Nc1ccc(/C=C(\C#N)S(=O)(=O)c2ccc(C)cc2)cc1 the results were UBC13 inh inactive.
Screening O=C(NCCCN1CCCC1)c1ccc2c(c1)N(Cc1cccc(Cl)c1)C(=O)c1ccccc1S2=O (centres undefined) returned MEKK3 PB1 HTS inactive, MEKK2wt PB1 HTS inactive, MEKK2mut PB1 HTS inactive and UBC13 inh inactive.
`COc1cc2nc(Nc3ccc(F)cc3)nc(N)c2cc1OC` gave MEKK3 PB1 HTS inactive, MEKK2wt PB1 HTS inactive, MEKK2mut PB1 HTS inactive and UBC13 inh inactive.
O=C(/C=C/c1cccc([N+](=O)[O-])c1)NCCSCc1ccc(Cl)cc1Cl was read as MEKK3 PB1 HTS 130, MEKK2wt PB1 HTS inactive, MEKK2mut PB1 HTS inactive, UBC13 inh inactive, MEKK2wt confirm inactive, MEKK2mut-MEK5 inactive and MEKK3 confirm inactive.
`N#Cc1c(Nc2ccccc2)c(/C=N/N=C/c2ccccc2)c[nH]c1=O` gave MEKK3 PB1 HTS 138, MEKK2wt PB1 HTS inactive, MEKK2mut PB1 HTS inactive, UBC13 inh inactive, MEKK2wt confirm inactive, MEKK2mut-MEK5 inactive and MEKK3 confirm inactive.
For CCOC(=O)c1c(O)c(Cl)c(C)[nH]c1=O the results were MEKK3 PB1 HTS inactive, MEKK2wt PB1 HTS inactive, MEKK2mut PB1 HTS inactive and UBC13 inh inactive.
Screening S=C(NC1CCCCC1)N(CCc1ccccc1)CCc1ccccc1 returned MEKK3 PB1 HTS inactive, MEKK2wt PB1 HTS inactive, MEKK2mut PB1 HTS 51, UBC13 inh inactive, MEKK2wt confirm inactive, MEKK2mut-MEK5 inactive and MEKK3 confirm inactive.
For CCOc1ccccc1NC(=O)CSc1nc2nc(-c3cccs3)cc(C(F)(F)F)c2c(=O)[nH]1 the results were MEKK3 PB1 HTS 73.0[inhibitor], MEKK2wt PB1 HTS 59.0[inhibitor], MEKK2mut PB1 HTS inactive, UBC13 inh inactive, MEKK2wt confirm inactive, MEKK2mut-MEK5 inactive and MEKK3 confirm inactive.
For Oc1c(Br)cc(C=Nc2ccc3nc(-c4ccccc4)[nH]c3c2)c(O)c1Br the results were MEKK3 PB1 HTS inactive, MEKK2wt PB1 HTS 56[inhibitor], MEKK2mut PB1 HTS inactive, UBC13 inh inactive, MEKK2wt confirm inactive, MEKK2mut-MEK5 inactive and MEKK3 confirm inactive.
Screening CCOC(=O)c1ccc2[nH]c3c(c2c1)CN(C)CC3 returned MEKK3 PB1 HTS inactive, MEKK2wt PB1 HTS inactive, MEKK2mut PB1 HTS 24.0, UBC13 inh inactive, MEKK2wt confirm inactive, MEKK2mut-MEK5 inactive and MEKK3 confirm inactive.
Screening CCOc1ccc(CCNC(=O)CCNS(=O)(=O)c2ccc3c(c2)CCN3C(C)=O)cc1OCC returned MEKK3 PB1 HTS inactive, MEKK2wt PB1 HTS inactive, MEKK2mut PB1 HTS inactive and UBC13 inh inactive.
Screening COc1cc(NC(=O)C(C)Oc2ccccc2)cc(OC)c1 (centres undefined) returned MEKK3 PB1 HTS 0.0[inhibitor], MEKK2wt PB1 HTS 0.0[inhibitor], MEKK2mut PB1 HTS inactive, UBC13 inh inactive, MEKK2wt confirm inactive, MEKK2mut-MEK5 inactive and MEKK3 confirm inactive.

Assay outcomes as filed in PubChem.
